Reference: the supplement of paper PMC11732987, “Enantioselective OTUD7B fragment discovery through chemoproteomics screening and high-throughput optimisation” (Communications Chemistry, 2025)

Experiments:
Test in all cases: log2 ratio of Biotin-Ahx-Ub-VS probe labelling (fragment/DMSO); higher = less target engagement (more negative = stronger competition), active = hit call of the paper (q ≤ 0.05, log2 ratio ≤ -1)
Settings in all cases: compound concentration: 200 uM; treatment time: 3 h
ALG13 = target: T1, ALG13 (UniProt Q9NP73)
T1 sequence (whole entry): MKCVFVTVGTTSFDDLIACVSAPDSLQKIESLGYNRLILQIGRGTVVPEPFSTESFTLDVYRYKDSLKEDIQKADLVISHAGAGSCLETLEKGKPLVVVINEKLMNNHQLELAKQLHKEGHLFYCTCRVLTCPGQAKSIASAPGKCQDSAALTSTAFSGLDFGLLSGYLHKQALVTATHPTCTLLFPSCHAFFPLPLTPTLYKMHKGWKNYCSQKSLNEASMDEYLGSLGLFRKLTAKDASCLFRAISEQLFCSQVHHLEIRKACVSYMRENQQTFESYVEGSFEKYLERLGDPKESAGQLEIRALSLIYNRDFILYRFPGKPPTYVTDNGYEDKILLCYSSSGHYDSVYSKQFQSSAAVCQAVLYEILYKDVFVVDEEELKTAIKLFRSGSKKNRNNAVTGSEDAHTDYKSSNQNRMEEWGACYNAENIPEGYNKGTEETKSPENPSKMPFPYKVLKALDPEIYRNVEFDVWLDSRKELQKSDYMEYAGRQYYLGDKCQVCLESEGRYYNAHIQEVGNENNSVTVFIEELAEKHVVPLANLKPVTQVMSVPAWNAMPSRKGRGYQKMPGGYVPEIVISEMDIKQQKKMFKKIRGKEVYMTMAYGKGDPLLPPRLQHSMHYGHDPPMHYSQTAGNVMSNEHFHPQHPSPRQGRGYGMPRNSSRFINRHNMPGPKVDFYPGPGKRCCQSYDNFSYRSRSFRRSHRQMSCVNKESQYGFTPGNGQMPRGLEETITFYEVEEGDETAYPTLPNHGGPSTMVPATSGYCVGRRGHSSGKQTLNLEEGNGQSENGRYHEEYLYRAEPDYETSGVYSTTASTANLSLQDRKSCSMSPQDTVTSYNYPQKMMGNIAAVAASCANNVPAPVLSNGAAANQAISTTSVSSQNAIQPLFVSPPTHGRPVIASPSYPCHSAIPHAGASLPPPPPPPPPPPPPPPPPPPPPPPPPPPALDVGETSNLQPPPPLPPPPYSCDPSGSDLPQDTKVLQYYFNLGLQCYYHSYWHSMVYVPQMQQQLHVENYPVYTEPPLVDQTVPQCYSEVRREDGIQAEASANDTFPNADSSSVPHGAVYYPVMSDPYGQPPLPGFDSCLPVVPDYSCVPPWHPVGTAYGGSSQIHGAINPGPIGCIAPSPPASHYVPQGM
In short: (§1)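 Average log2 ratios of fragment over vehicle were obtained by unpaired t-test from global-median-normalised Spectronaut label-free quantities. Proteins with ≥2 unique peptides were included. HEK293T lysate (495 µg per sample) was treated in triplicate with fragment at 200 µM or vehicle for 3 h, then with Biotin-Ahx-Ub-VS at 0.5 µM final for 1 h, and labelled DUBs were NeutrAvidin-enriched and run by diaPASEF LC-MS/MS.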

ATXN3 = ATXN3 (UniProt P54252)
ATXN3, sequence (P54252 whole entry): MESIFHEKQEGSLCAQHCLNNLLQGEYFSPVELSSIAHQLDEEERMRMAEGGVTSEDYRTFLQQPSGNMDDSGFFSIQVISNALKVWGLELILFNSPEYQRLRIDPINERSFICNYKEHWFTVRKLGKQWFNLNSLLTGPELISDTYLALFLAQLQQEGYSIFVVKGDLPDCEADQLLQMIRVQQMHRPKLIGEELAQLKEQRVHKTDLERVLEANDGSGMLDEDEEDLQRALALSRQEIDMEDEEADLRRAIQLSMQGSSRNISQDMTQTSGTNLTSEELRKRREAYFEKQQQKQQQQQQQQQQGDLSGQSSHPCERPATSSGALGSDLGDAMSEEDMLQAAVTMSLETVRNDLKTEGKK
In short: as §1

BAP1 = target: T2, BAP1 (UniProt Q92560)
T2 sequence (whole entry): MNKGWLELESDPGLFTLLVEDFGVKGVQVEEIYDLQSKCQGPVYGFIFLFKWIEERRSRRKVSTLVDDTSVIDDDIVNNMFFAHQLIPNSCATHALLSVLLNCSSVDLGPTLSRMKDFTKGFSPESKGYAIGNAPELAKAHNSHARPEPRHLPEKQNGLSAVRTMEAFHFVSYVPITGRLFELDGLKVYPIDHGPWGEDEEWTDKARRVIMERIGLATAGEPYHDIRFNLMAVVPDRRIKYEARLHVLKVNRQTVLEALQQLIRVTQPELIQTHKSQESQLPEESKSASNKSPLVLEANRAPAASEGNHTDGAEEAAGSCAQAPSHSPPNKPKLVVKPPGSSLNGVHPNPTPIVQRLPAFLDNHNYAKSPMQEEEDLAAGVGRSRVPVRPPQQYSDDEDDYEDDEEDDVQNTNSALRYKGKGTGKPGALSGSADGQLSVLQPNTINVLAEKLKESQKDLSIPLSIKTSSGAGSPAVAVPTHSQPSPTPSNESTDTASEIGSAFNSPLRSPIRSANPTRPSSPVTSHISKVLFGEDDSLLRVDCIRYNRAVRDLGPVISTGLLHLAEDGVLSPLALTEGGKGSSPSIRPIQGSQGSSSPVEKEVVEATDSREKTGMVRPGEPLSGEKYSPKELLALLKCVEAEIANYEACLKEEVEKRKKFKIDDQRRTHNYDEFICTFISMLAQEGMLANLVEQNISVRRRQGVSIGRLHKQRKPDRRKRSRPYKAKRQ
In short: as §1

EIF3F = EIF3F (UniProt O00303)
EIF3F, sequence (O00303 whole entry): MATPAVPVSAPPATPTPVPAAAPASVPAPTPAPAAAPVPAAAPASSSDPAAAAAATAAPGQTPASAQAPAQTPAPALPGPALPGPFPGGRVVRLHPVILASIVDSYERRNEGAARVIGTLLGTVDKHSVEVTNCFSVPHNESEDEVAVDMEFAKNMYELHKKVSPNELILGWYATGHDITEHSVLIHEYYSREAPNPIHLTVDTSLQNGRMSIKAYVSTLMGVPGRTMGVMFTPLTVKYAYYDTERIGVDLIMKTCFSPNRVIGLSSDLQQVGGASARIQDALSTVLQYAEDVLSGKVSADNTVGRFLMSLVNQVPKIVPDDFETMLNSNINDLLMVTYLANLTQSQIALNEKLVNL
In short: as §1

EIF3H = EIF3H (UniProt O15372)
EIF3H, sequence (O15372 whole entry): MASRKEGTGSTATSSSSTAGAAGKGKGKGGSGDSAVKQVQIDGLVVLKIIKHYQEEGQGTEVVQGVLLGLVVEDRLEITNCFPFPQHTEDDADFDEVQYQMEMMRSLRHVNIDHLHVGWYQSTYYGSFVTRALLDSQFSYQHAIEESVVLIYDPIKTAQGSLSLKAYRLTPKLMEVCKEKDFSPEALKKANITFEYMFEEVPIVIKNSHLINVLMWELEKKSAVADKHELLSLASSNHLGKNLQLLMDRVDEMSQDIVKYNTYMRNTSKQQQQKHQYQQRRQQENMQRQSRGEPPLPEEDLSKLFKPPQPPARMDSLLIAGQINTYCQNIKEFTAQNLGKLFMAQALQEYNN
In short: as §1

FAM105A = target: T3, FAM105A (UniProt Q9NUU6)
T3 sequence (whole entry): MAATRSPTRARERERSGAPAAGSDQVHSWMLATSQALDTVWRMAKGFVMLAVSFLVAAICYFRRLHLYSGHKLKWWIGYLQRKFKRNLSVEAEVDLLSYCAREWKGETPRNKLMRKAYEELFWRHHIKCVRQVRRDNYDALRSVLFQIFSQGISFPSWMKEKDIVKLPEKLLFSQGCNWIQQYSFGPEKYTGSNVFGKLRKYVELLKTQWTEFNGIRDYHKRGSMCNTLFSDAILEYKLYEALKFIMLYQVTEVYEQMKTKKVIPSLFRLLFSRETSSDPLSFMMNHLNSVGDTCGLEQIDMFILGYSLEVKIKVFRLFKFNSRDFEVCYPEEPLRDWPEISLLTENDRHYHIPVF
In short: as §1

OTUB1 = OTUB1 (UniProt Q96FW1)
OTUB1, sequence (Q96FW1 whole entry): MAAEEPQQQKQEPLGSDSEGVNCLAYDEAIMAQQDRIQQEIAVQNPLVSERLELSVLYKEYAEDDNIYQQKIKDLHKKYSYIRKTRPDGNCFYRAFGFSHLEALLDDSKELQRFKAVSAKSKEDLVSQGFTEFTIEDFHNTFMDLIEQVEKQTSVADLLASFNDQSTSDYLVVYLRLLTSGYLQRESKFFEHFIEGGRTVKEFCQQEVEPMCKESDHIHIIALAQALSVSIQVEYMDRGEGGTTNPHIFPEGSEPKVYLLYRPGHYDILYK
In short: as §1

OTUD4 = target: T4, OTUD4 (UniProt Q01804)
T4 sequence (whole entry): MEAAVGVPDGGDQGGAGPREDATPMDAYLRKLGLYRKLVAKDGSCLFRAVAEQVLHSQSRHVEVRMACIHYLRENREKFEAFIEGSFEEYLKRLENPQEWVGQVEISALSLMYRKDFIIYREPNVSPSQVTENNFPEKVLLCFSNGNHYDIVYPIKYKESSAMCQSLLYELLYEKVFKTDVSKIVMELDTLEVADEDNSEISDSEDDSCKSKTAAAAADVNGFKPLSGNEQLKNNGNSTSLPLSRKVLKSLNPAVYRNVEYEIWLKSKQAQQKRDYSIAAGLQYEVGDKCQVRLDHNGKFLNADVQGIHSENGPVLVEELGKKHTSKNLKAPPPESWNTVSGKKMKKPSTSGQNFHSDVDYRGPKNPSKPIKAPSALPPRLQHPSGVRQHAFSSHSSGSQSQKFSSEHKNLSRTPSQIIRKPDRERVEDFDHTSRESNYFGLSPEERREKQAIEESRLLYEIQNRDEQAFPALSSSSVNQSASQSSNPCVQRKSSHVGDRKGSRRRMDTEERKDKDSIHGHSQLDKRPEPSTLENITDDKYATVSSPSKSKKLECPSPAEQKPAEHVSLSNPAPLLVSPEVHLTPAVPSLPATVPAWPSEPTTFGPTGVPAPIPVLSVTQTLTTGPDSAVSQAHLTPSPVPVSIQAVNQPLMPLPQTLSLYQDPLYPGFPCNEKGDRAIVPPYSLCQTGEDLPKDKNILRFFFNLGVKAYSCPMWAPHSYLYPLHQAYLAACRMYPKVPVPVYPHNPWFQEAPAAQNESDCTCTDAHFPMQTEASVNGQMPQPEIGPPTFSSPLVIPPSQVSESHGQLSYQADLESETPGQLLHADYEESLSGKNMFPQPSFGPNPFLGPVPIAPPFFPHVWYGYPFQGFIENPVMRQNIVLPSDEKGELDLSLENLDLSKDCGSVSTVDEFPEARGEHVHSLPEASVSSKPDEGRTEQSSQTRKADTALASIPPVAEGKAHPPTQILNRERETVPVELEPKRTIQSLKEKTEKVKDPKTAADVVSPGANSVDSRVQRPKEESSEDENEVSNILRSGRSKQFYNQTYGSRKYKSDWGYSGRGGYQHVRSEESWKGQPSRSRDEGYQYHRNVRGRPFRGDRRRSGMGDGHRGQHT
In short: as §1

OTUD5 = target: T5, OTUD5 (UniProt Q96G74)
T5 sequence (whole entry): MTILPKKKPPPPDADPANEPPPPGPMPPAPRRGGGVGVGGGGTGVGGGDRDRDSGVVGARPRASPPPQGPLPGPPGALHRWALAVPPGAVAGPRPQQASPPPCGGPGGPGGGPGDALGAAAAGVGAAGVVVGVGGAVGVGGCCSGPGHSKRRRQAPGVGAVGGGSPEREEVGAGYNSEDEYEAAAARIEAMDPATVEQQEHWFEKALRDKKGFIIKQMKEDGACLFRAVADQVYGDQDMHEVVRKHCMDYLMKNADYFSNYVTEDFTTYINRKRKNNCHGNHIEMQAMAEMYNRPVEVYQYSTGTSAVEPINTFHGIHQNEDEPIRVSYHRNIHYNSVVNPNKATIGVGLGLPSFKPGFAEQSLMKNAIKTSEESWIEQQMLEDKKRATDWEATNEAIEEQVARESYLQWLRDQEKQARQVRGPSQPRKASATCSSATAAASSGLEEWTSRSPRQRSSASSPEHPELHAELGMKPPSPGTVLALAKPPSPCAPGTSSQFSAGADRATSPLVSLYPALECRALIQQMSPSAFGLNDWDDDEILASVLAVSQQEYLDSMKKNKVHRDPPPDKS
In short: as §1

Measured: log2 ratio of Biotin-Ahx-Ub-VS probe labelling

Cc1cnc2[nH]cc(CCNC(=O)CCl)c2c1
active: BAP1 -1
inactive: ALG13 -0.0473 | ATXN3 -0.0726 | EIF3F -0.228 | EIF3H 0.13 | FAM105A -0.55 | OTUB1 0.0416 | OTUD4 -0.139 | OTUD5 -0.26
